Screening results from PubChem BioAssay.
A549 tox: Nrf2 qHTS screen for inhibitors: counterscreen for cytotoxicity; A549 ARE-Fluc cells, CellTiter-Fluor viability, 18-24 h; Potency, µM (top dose mostly 46 µM), for the others: at the top dose activity change, negative = cytotoxicity, actives largely listed as inhibitors; hit rate 0.16% among 390,000; AID 504648, 2011; note: % is set by controls: 0 for no effect and ±100 for the full control effect
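Cytotoxicity counterscreen: CellTiter-Fluor fluorescence was measured in A549 ARE_Fluc cells after 18-24 h of compound exposure in a concentration series. The subsequent BugLite luminescent read reports ARE-luciferase activity.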
ELG1 repair inh: qHTS screen for small molecules that inhibit ELG1-dependent DNA repair in human embryonic kidney (HEK293T) cells expressing luciferase-tagged ELG1; Potency, µM (doses to about 46.1 µM), without a hit: at the top dose activity change, negative = inhibition, usual class: inhibitors; hit rate 2.3% among 330,000; HEK293T ELG1-luciferase reporter, luminescence, 16 h; DNA damage induced by 5-fluorouridine; AID 504467, 2011; note: % is set by controls: 0 for no effect and ±100 for the full control effect; nearly all actives have a fitted effect of over 55% in size
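5-Fluorouridine DNA damage + compound/DMSO, 2,000 cells/well, 16 h, 37 °C/5% CO2. ONE-Glo, 30 min RT, luminescence. Readout = decrease in reporter signal.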
Nrf2 activator: qHTS of Nrf2 Activators | AREc32 ARE-luciferase reporter (MCF7-derived line), luminescence, 24 h | Potency, µM (doses to about 46.1 µM), for inactives: at the top dose activation, actives largely listed as activators | hit rate 0.31% among 410,000 | AID 624171, 2012; note: % of control where 0% means no effect; nearly all actives have a fitted effect of over 65% in size
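ARE-driven firefly luciferase activity in AREc32 cells measured after a 24 hr compound exposure at 37 deg C, using Steady-Glo reagent and a 30 min room-temperature hold.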
Nrf2 inh: Nrf2 qHTS screen for inhibitors; AID 504444, 2011; Potency, µM (titrated, usually from 46 µM), for the others: at the highest dose activity change, negative = inhibition, hits mostly inhibitors; hit rate 2.1% among 360,000; A549 ARE-Fluc reporter, luciferase luminescence, 18-24 h; note: % is set by controls: 0 for no effect and ±100 for the full control effect; nearly all actives have a fitted effect of over 60% in size
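A549 ARE_Fluc cells, 5000/well, 5% FBS OPTI-MEM; compounds in dose-response, 18-24 h at 37 °C/5% CO2; CellTiter-Fluor viability read (Ex 405/Em 525), then BugLite luciferase luminescence = Nrf2 activity.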
Active calls of the source: *; ! = a repeat was not active; [ ] = another dose, or the depositor's remark. Hits are enriched below; roughly 3.7% of the tested compounds scored in any of these assays. Calls come from the whole dose curve; as a rule, active = well fitted curve in the direction sought with a large enough effect; inconclusive = small, poorly fitted or top-dose-only effect, or another doubt; inactive = no such curve, though single readings can be large; an effect the other way counts as inactive or inconclusive. Potency is the fitted concentration of half-maximal effect.

COc1ccccc1NC(=O)c1sc(Cl)nc1C was read as A549 tox -3.0%, ELG1 repair inh 5.9%, Nrf2 activator 11.2µM* and Nrf2 inh 5.8%.
`Cc1ccc(S(=O)(=O)N(C)CC(=O)Nc2ccccc2N2CCCC2)cc1` gave A549 tox 3.9%, ELG1 repair inh -16.6%, Nrf2 activator 0.1% and Nrf2 inh -12.3%.
`COc1ccccc1C(=O)NNC(=O)c1cccc(Br)c1` gave A549 tox 15.6%, ELG1 repair inh inconclusive, Nrf2 activator 6.31µM* and Nrf2 inh inconclusive.
C=CCOc1ccc(/C=C/C(=O)OCC(=O)N2CCC(c3ccccc3)=N2)cc1 was read as A549 tox -0.7%, ELG1 repair inh inconclusive, Nrf2 activator 1.0% and Nrf2 inh 20.6µM*.
Screening CCOC(=O)CSc1nc2cc3c(cc2c(=O)n1Cc1ccc(C(=O)NCCc2ccc(OC)c(OC)c2)cc1)OCO3 returned A549 tox 6.4% and Nrf2 activator -0.3%.
Screening CCOc1cc(C(N)=O)cc(Cl)c1OCC returned A549 tox -3.1%, ELG1 repair inh -19.7%, Nrf2 activator -0.4% and Nrf2 inh -19.6%.
`COc1cc(NC(=O)c2cc(-c3ccccc3Cl)on2)cc(OC)c1OC` gave A549 tox inconclusive, ELG1 repair inh 9.2µM*, Nrf2 activator 3.7% and Nrf2 inh inconclusive.
`Cc1sc2ncnc(N3CCC(C(=O)Nc4ccccc4C(C)(C)C)CC3)c2c1C` gave A549 tox -1.1%, ELG1 repair inh 9.2µM*, Nrf2 activator -0.7% and Nrf2 inh inconclusive.
Screening CCOC(=O)Nc1oc2ccccc2c(=O)c1CN1CCOCC1 returned A549 tox -12.5%, ELG1 repair inh 10.3µM*, Nrf2 activator 25.1% and Nrf2 inh -29.6%.
Screening COc1ccccc1NC(=O)C1=C(C)Nc2nc(-c3cccs3)nn2C1c1cccnc1 (configuration not stated) returned A549 tox 2.4%, ELG1 repair inh 18.4µM*, Nrf2 activator -0.3% and Nrf2 inh 7.1%.
For CCCCNC(=O)N1CCN(c2ccnc3cc(Cl)ccc23)CC1 the results were A549 tox -4.1%, ELG1 repair inh 20.6µM*, Nrf2 activator 0.5% and Nrf2 inh 10.3µM*.
`COCCNc1oc(/C=C/c2ccccc2)nc1C#N` gave A549 tox -5.4%, ELG1 repair inh inconclusive, Nrf2 activator 2.0% and Nrf2 inh inconclusive.
COc1cc(CNCCc2ccc(S(N)(=O)=O)cc2)ccc1OCc1ccc(Cl)cc1 was read as A549 tox inconclusive, ELG1 repair inh -13.2%, Nrf2 activator 8.1% and Nrf2 inh 23.1µM*.
Screening CCOc1cccc(C(=O)Nc2cccc(-c3nnc(-c4ccccc4)o3)c2)c1 returned A549 tox -3.4%, ELG1 repair inh 9.2µM*, Nrf2 activator -0.2% and Nrf2 inh inconclusive.
`COc1ccc(NC(=O)/C(Cl)=C(/Cl)S(=O)(=O)Cc2ccccc2)cn1` gave A549 tox inconclusive, ELG1 repair inh 18.4µM* and Nrf2 activator inconclusive.
O=C(NCC1CCCN1S(=O)(=O)c1cccs1)c1ccccc1 (configuration not stated) was read as A549 tox -4.3%, ELG1 repair inh 8.2%, Nrf2 activator -0.6% and Nrf2 inh inconclusive.
`O=Cc1ccc2ccc3cccnc3c2n1` gave A549 tox -1.7%, ELG1 repair inh -4.0%, Nrf2 activator 5.1% and Nrf2 inh 12.6%.
Screening CSC1(SC2=NCCN2)SC2(NCCN2)S1 returned A549 tox 7.31µM*, Nrf2 activator 23.9% and Nrf2 inh 8.2µM*.
`COc1ccc(NC(=O)/C(Cl)=C(/Cl)S(=O)Cc2ccc(Cl)cc2)cn1` (configuration not stated) gave A549 tox 20.6µM*, ELG1 repair inh inconclusive, Nrf2 activator -2.6%[9.22 µM] and Nrf2 inh inconclusive.
`COc1cccc(-c2csc(N3CCN(C(=O)Nc4ccccc4Cl)CC3)n2)c1` gave A549 tox 6.0%, ELG1 repair inh -6.8%, Nrf2 activator -0.9% and Nrf2 inh 6.5%.
For Cc1cccc(N(C(=O)C(F)(F)F)C(C(=O)NC2CCCCC2)c2cccs2)c1 (configuration not stated) the results were A549 tox -4.8%, ELG1 repair inh 1.5%, Nrf2 activator 2.8% and Nrf2 inh 4.1%.
Screening CCCCC1Cc2[nH][nH]c(=O)c2C(c2ccc(Cl)cc2)O1 (configuration not stated) returned Nrf2 activator 0.6%.
Screening CSc1nccc(-c2sc(SC)c(C#N)c2-c2ccccc2)n1 returned A549 tox -3.1%, ELG1 repair inh 4.5%, Nrf2 activator -1.0% and Nrf2 inh inconclusive.
`CCOc1cc(C(=O)Nc2ccc(C(=O)NCCN(CC)CC)cc2)ccc1OCC(=O)N1CCOCC1` gave A549 tox 0.5%, ELG1 repair inh 13.9%, Nrf2 activator -0.5% and Nrf2 inh -8.4%.
`Cc1ccc[n+](CC(=O)Nc2cc(C(F)(F)F)ccc2Cl)c1` gave A549 tox 1.1%, ELG1 repair inh 4.0%, Nrf2 activator -0.6% and Nrf2 inh 10.6%.
`CC(C)c1ccc(S(=O)(=O)/N=C2/C=C(Sc3ncn[nH]3)C(=O)c3ccccc32)cc1` gave A549 tox inconclusive, ELG1 repair inh 6.51µM*, Nrf2 activator -3.2% and Nrf2 inh 18.4µM*.
`COc1ccccc1N(C)S(=O)(=O)c1ccc(C(=O)Nc2cc(F)ccc2C)cc1` gave A549 tox -7.7%, ELG1 repair inh 18.3µM*, Nrf2 activator 2.1% and Nrf2 inh inconclusive.
Screening CCOC(=O)c1c(C)[nH]c(C(=O)OC)c1CCC(=O)OC returned A549 tox -2.0%, ELG1 repair inh 3.1%, Nrf2 activator -0.2% and Nrf2 inh 0.2%.
For COc1cccc(C2CC(=O)Nc3c2c(=O)[nH]c2nc4ccccc4n32)c1 (configuration not stated) the results were A549 tox -2.3%, Nrf2 activator -0.6% and Nrf2 inh inconclusive.
Screening COc1ccc(Cl)cc1NC(=O)c1cnccn1 returned A549 tox 0.9%, ELG1 repair inh -4.0%, Nrf2 activator 12.6µM* and Nrf2 inh -12.9%.
Screening CCC(=O)NC(c1ccco1)c1cc(Cl)c2cccnc2c1O (configuration not stated) returned A549 tox inconclusive, ELG1 repair inh -20.0%, Nrf2 activator 2.0% and Nrf2 inh 9.2µM*!.
`CCC(=O)NC(c1ccc(OC)cc1)c1cc(Cl)c2cccnc2c1O` (configuration not stated) gave A549 tox -9.9%, ELG1 repair inh -6.1%, Nrf2 activator -1.2% and Nrf2 inh 25.9µM*.
Screening CC(C)Cn1cc(NC(=O)N2CCN(c3ccc(F)cc3)CC2)c2ccccc2c1=O returned A549 tox 0.5%, Nrf2 activator -0.4% and Nrf2 inh inconclusive.
